18 compounds from PubChem BioAssay (NCI) can be followed below.

Compounds without any hit were thinned out: in the full panel of roughly 83,000, 20% have a hit.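 Values shown are percent growth following 48 h exposure of cells in 96-well plates to a single concentration of compound; below 10 was considered active.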 Values without a mark were called inactive. Activity calls are given as the source filed them.

Common to all, as to assay: NCI-60 one-dose screen, 48 h (100 = growth as untreated, 0 = no growth, -100 = all killed)
Common to all, as to conditions: 10 µM unless noted

The subject of assay [1] is RPMI-8226 leukemia.
In assay [2] the test system is OVCAR-8 ovarian.
Assay [3] relates to OVCAR-5 ovarian.
In assay [4] the test system is OVCAR-4 ovarian.
Assay [5] relates to SK-OV-3 ovarian.
The test system of assay [6] is IGROV1 ovarian.
In assay [7] the test system is OVCAR-3 ovarian.
The subject of assay [8] is HS 578T breast.
Assay [9] concerns NCI/ADR-RES ovarian.
The test system of assay [10] is T-47D breast.
Assay [11] concerns BT-549 breast.
The test system of assay [12] is MDA-MB-435 melanoma.
In assay [13] the test system is SW-620 colon.
The subject of assay [14] is HCT-116 colon.
The test system of assay [15] is HCC-2998 colon.
Assay [16] concerns KM12 colon.
In assay [17] the test system is MCF7 breast.

For the compound `Cc1c(N(C)CS(=O)(=O)O)c(=O)n(-c2ccccc2)n1C`, the growth in [1] is 99.2%; in assay [2], 109%; in assay [3] it was 106%; in assay [4], 116%; in assay [5] it was 104%; in assay [6], 103%. In addition, the growth is 118% in assay [7]; 125% in [8]; 109% in assay [9]; 107% in assay [10]; 96.5% in assay [11]; 103% in assay [12]. Also, the growth in assay [13] was 108%; in assay [14], 105%; in assay [15], 121%; in assay [16] it was 109%.
For `COc1ccc2[nH]c(-c3ccccc3)cc2c1`, the growth in assay [1] is 48.5%; in assay [2], 103%; in assay [3] it was 109%; in [4], 81.3%; in assay [5], 110%; in [6] it was 100%. In addition, the growth is 101% in [7]; 105% in [8]; 113% in assay [9]; 72% in [10]; 100% in assay [12]; 102% in assay [13]. Besides, the growth was 95% in assay [17], 100% in [14], 118% in assay [15] and 99.3% in [16].
With `C=C(C)[C@H]1CC/C(C)=C/CC[C@]2(C)O[C@H]2CC/C(COC(C)=O)=C\C1=O`, the growth in assay [1] was -80.2% (active); in [2], 107%; in [3] it was 98.7%; in [4], 123%; in [5] it was 111%; in assay [6], 74.4%. The growth in assay [7] is 164%; in assay [8] it was 119%; in assay [9], 102%; in assay [10], 95.1%; in assay [12] it was 95.2%; in [13], 109%. The growth was 110% in assay [17], 95% in assay [14], 103% in assay [15] and 143% in assay [16].
Regarding `NC(=O)c1ncn([C@@H]2O[C@H](CO)[C@@H](O)[C@H]2O)n1`, the growth in assay [1] is 87.2%; in assay [2], 72.7%; in assay [3], 102%; in assay [4], 92.2%; in [5] it was 96.8%; in [6], 98.9%. Besides, the growth in [7] was 103%; in [8], 113%; in assay [9], 88%; in assay [10] it was 89%; in assay [11] it was 105%; in assay [12], 101%. The growth in [13] is 71.5%; in assay [14], 89.6%; in assay [15] it was 87.6%; in assay [16] it was 100%.
In the case of `O=C(/C=C/c1cccnc1)/C=C/c1cccnc1`, the growth in assay [1] was -61.1% (active); in [2] it was -25.2% (active); in assay [3], -21.7% (active); in assay [4], 20.9%; in assay [5], 31%; in assay [6], -89.3% (active). Besides, the growth was -40.9% (active) in assay [7]; -16% (active) in [8]; 32.2% in assay [9]; -2.05% (active) in [10]; -28.9% (active) in assay [12]; -68.6% (active) in assay [13]. Also, the growth was -39.4% (active) in [17], -92.7% (active) in assay [14], -70.6% (active) in [15] and -85.1% (active) in [16].
With `COc1ccc(C2=NN(C(C)=O)C(c3cc(OC)c(OC)c(OC)c3)C2)cc1` (stereo not drawn), the growth is 93.9% in assay [1]; 108% in assay [2]; 111% in assay [3]; 112% in [4]; 108% in assay [5]; 92.8% in assay [6]. Besides, the growth in [7] was 88.6%; in [8], 244%; in assay [9], 83%; in assay [10] it was 92.1%; in assay [12], 34.1%; in assay [13], 98%. In addition, the figures for the growth in [17], in [14] and in [16] were 89.8%, 103% and 60.5%, respectively.
Consider `O=C(c1ccccc1)c1ccco1`, for which the growth in [1] is 101%; in [2], 98.2%; in [3] it was 114%; in [4], 99.4%; in assay [5] it was 104%; in [6], 99.5%. Further, the growth in [7] is 108%; in assay [8], 118%; in assay [9], 95.7%; in [10], 97%; in assay [11] it was 97.8%; in assay [13], 110%. Also, the growth is 93.2% in assay [17], 102% in assay [14] and 107% in assay [16].
On to `O=C(Nc1nc2ccccc2s1)c1cc(-c2ccc(F)cc2)n2nc(-c3ccccc3)cc2n1`, for which the growth in assay [1] was 50.9%; in assay [2], 56.1%; in [3], 64.7%; in [4], -24.7% (active); in [5] it was 35%; in [6], 78%. For the same compound, the growth was 20.3% in assay [7]; 59.7% in [8]; 61.8% in assay [9]; 79% in assay [11]; 86.5% in [12]; 67.8% in assay [13]. For the same compound, the growth was 69.3% in assay [17], 45.8% in assay [14], 97.5% in assay [15] and 68.7% in [16].
Regarding `Oc1ccccc1C=Nc1ccccc1N=Cc1ccccc1O.[Cu+2]`, the growth in assay [1] was 19.1%; in assay [2], 15.1%; in assay [3], 103%; in assay [4], 35.5%; in assay [5], 76%; in assay [6], 55.5%. For the same compound, the growth was 71.7% in [7]; 137% in assay [8]; 20.2% in assay [9]; 20.2% in assay [10]; 56% in assay [12]; 83.4% in [13]. In addition, the growth in assay [17] is 27.6%; in assay [14], 57.9%; in assay [15], 74.2%; in assay [16], 44.6%.
For `O=[N+]([O-])c1ccc(N/N=C/c2c(O)ccc3ccccc23)nc1`, the growth in assay [1] is 31%; in assay [2], 34.9%; in assay [3], 77.5%; in assay [4], 21.2%; in [5] it was 50.9%; in assay [6], 18.5%. The growth was 20.3% in assay [7]; 117% in assay [8]; 27.3% in assay [9]; 47.4% in [10]; 58.5% in [12]; 48.7% in assay [13]. For the same compound, the growth in assay [17] was 17.3%; in assay [14] it was 25.9%; in assay [15], 54.2%; in assay [16] it was 44.2%.
Consider `COc1ccc(/C=N\Nc2ccc([N+](=O)[O-])cn2)cc1OC`, for which the growth in assay [1] was 40%; in assay [2] it was 14.6%; in [3], 22.2%; in [4] it was -56.6% (active); in assay [5], 36.8%; in assay [6] it was 23.2%. In addition, the growth in assay [7] was 47%; in assay [8], 47.8%; in assay [9], 65%; in assay [10], -7.26% (active); in assay [12] it was 72.9%; in assay [13], 61.5%. The growth in [17] was 74.7%; in [14] it was 17.1%; in assay [15] it was 99.7%; in [16], 44.1%.
For `NC(N)=NC(N)=NCCCc1ccccc1`, the growth is 62.6% [100 µM] in assay [1]; 71.1% [100 µM] in assay [2]; 76.3% [100 µM] in assay [3]; 70% [100 µM] in assay [4]; 67.7% [100 µM] in assay [5]; 53.1% [100 µM] in assay [6]. Moreover, the growth in assay [7] was 56.9% [100 µM]; in [9], 81.2% [100 µM]; in [10] it was 53.7% [100 µM]; in assay [11] it was 49.5% [100 µM]; in assay [12], 60.5% [100 µM]; in assay [13], 77.8% [100 µM]. The growth was 59.2% [100 µM] in assay [17], 50.6% [100 µM] in assay [14], 68.5% [100 µM] in [15] and 78.1% [100 µM] in [16].
With `COc1cc2cn3c4ccc(O)cc4nc(N)c3c2cc1OC`, the growth in assay [1] is 19.9%; in [2] it was 29.6%; in assay [3], 45.3%; in [4] it was 38.7%; in [5], 27.2%; in assay [6], 33.9%. Further, the growth was 1.25% (active) in [7]; 42.4% in assay [9]; 12.5% in assay [10]; 20.6% in assay [11]; 12.4% in assay [12]; 26.1% in assay [13]. Further, the growth in assay [17] was 6.3% (active); in [14], -50.7% (active); in assay [16], 37.9%.
Consider `COc1ccc(Cn2c(NCCCN(C)C)nc(=O)n(Cc3ccc(F)cc3)c2=O)cc1`, for which the growth in assay [1] was 95.7%; in [2], 98.9%; in assay [3], 109%; in assay [4], 93.1%; in assay [5] it was 86.3%; in [6], 84.7%. Further, the growth in [7] was 87%; in assay [8], 93.3%; in assay [9], 109%; in [11] it was 92.5%; in assay [12] it was 102%; in assay [13] it was 100%. For the same compound, the growth was 87.9% in [17], 93.8% in assay [14], 101% in [15] and 99.8% in assay [16].
Turning to `Fc1ccc(-c2nnc(-c3c(-c4ccc(F)cc4)nc4ncccn34)o2)cc1`, the growth in assay [1] was 92.5%; in assay [2], 95.7%; in assay [3], 87.3%; in assay [4], 106%; in assay [5], 112%; in assay [6], 106%. In addition, the growth in assay [7] is 110%; in assay [8], 115%; in assay [9] it was 97.3%; in [11] it was 99.9%; in assay [12], 97%; in assay [13], 108%. Also, the growth in assay [17] was 92.4%; in assay [14], 94.5%; in assay [15] it was 111%; in [16] it was 103%.
Turning to `CCOc1ccccc1C(=O)OCC(=O)Nc1cccc(S(=O)(=O)N(C)C)c1`, the growth in [1] is 85.8%; in assay [2] it was 92.9%; in assay [3], 94.9%; in assay [4] it was 95.2%; in assay [5], 129%; in [6], 98.5%. The growth was 126% in [7]; 95.3% in assay [8]; 96.8% in assay [9]; 96.2% in [12]; 97% in [13]; 102% in [17]. In addition, the values for the growth in [14], in assay [15] and in [16] were 96.1%, 98.9% and 104%, respectively.
Turning to `COc1ccc2c(c1)nc(N)c1c3cc(C)c(C)cc3cn21`, the growth in [1] is 81.1%; in assay [2], 82.3%; in assay [3], 111%; in assay [4], 78.5%; in assay [5], 86.8%; in assay [6] it was 77.2%. For the same compound, the growth was 70.6% in assay [7]; 37.3% in assay [9]; 63.8% in assay [10]; 94.5% in assay [11]; -18% (active) in assay [12]; 41.9% in [13]. The growth was 16.3% in assay [17], 49.6% in assay [14], 85.9% in assay [15] and 46.8% in assay [16].
Turning to `O=C1c2nsnc2C(=O)c2c(F)c(F)c(F)c(F)c21`, the growth in [1] was -1.71% (active); in assay [2] it was -38.6% (active); in assay [3], -73.8% (active); in assay [4] it was -99.5% (active); in assay [5] it was 32.4%; in assay [6], -22.9% (active). The growth in assay [7] was -90.1% (active); in assay [9], -17.1% (active); in [10] it was -38.9% (active); in assay [11], -96.7% (active); in assay [12] it was -67.9% (active); in [13], -57.3% (active). The growth is -45.1% (active) in assay [17], -93.1% (active) in assay [14] and -44% (active) in assay [16].
